Assay results taken from PubChem BioAssay.

Tested on: Human papillomavirus type 1a E7 protein (residues 1-88)
Test: HPV1a E7 small-molecule binders, primary screen, biochemical, small-molecule microarray, residues 1-88, 635 nm (AID 1129)
Details: small-molecule microarray binding, fluorescence 635 nm; higher = more signal

SMILES	composite z-score
C=CCc1cccc([C@@H]2[C@@H](C)CC[C@H]3C(=O)N4[C@H](c5cccc(CC=C)c5)[C@@H](C)CC[C@H]4C(=O)N23)c1	1.09
CCCCCCc1nc(C2CC2)c(C)c2c1[Si](C(C)C)(C(C)C)OC2	-1.51
CC(C)(C)OC(=O)CC[C@]1(C(=O)NCCN2CCOCC2)N=C(c2ccc(OCCCO)cc2)O[C@H]1c1ccccc1CN=[N+]=[N-]	1.17
CCOC(=O)C[C@H]1[C@H](OC(=O)c2ccccc2-c2ccccc2)[C@@H](NC(=O)c2ccc(-c3ccccc3)cc2)c2cc(OCCCO)ccc2N1C(=O)Cc1ccc(OC)cc1	-0.301
C=CCN1C(=O)[C@@]2(Cc3ccccc3)N=C(c3ccc(OCCCO)cc3)O[C@H]2c2ccccc21	1.23
C=CCC(OC(C)=O)[C@@H]1[C@@H](N(Cc2cc3ccccc3o2)C(=O)c2ccc(C)cc2)c2cc(OCCCO)ccc2N1C(=O)c1ccc2ccccc2n1 (some centres undefined)	-0.593
C=C(C(=O)CC[C@H](OC(=O)c1ccccc1-c1ccccc1C(=O)O)c1ccc(CO)o1)C(C)C	0.0323
O=C(CS)NCCCCCNC(=O)[C@H]1C[C@H]2C(=O)N3CCC[C@H]3C(=O)N2[C@H]1c1ccc(O)cc1	-1.25
N#Cc1ccc(NN2C(C(O)CCc3ccccc3)C=CC3C(=O)N(c4ccccc4)C(=O)C32)cc1 (centres undefined)	1.08
O=[N+]([O-])c1ccc(C[n+]2ccc3ccc(O)cc3c2)o1	0.275
Cc1ccc(S[C@]2(C(=O)NC(C)C)CC(=O)N(Cc3cc(C(F)(F)F)cc(C(F)(F)F)c3)[C@@H]2c2ccc(CO)cc2I)cc1	-0.335
COC(=O)[C@@]1(Cc2ccccc2N=[N+]=[N-])N=C(c2ccc(OCCCO)cc2)O[C@H]1c1ccccc1CN=[N+]=[N-]	1.02
O=C(NCc1ccccc1)c1ccc(Br)cc1[N+](=O)[O-]	0.292
C=C(COC)/C(=C/C[C@H](OC(C)=O)c1ccc(OCCO)cc1)c1cnc2ccccc2c1	1.14
COc1cc2c(cc1OC)CN(C(=O)[C@H]1[C@@H]3C(=O)O[C@@H](c4ccccc4)[C@@H](c4ccccc4)N3[C@@H](c3ccccc3OCCO)[C@]13C(=O)Nc1ccc(C#CC4(O)CCCCCC4)cc13)CC2	1.21
COCCOC(=O)N1C(=O)[C@@]2(c3cc(C#CCCO)ccc31)[C@H](c1ccc(O)cc1)N1[C@H](c3ccccc3)[C@H](c3ccccc3)OC(=O)[C@H]1[C@@H]2C(=O)Nc1nc2ccccc2s1	1.19
CC[C@H]1C2=C3C(CC[C@H]4C(OC)OC[C@](C)([C@@H]34)N(C(=O)OC(C)(C)C)C2)C(CO)C1CO (some centres undefined)	1.18
CN(C)C(=O)[C@@]1(Cc2ccccc2N=[N+]=[N-])N=C(c2ccc(OCCCO)cc2)O[C@H]1c1ccccc1CN=[N+]=[N-]	1.23
CC(C)[C@H]1NC(=O)[C@@]23C(=O)N[C@@H](Cc4ccccc4)C2[C@H](C)[C@@]2(C)O[C@H]2C3/C=C/C/C=C\CNC(=O)[C@H](C)NC1=O (some centres undefined)	-0.983
O=C1c2ccccc2[C@](Cc2ccccc2I)(C(=O)NCc2ccccc2)[C@H](c2ccc(CO)cc2)N1Cc1ccccc1C(F)(F)F	-0.455
O=C1c2ccccc2[C@](Cc2ccccc2I)(C(=O)NCC(F)(F)F)[C@H](c2ccc(CO)cc2)N1Cc1ccccc1C(F)(F)F	1.22
CCC1=C2CN(Cc3ccccc3Br)[C@@H]([C@@H](O)Cc3ccccc3)C2C=CCC1 (some centres undefined)	1.13
C=CCc1cccc([C@H]2N[C@H](C(=O)O)CC[C@@H]2C)c1	0.297
COC(=O)C1=CC(c2ccc(CO)cc2)=CC(c2cccs2)N(Cc2cccc(OC(F)(F)F)c2)C=C1C(=O)OC (centres undefined)	1.23
C=C(CCCC)C(=O)CC[C@@H](OC(=O)c1cccnc1)c1cccc(OCCO)c1	-0.411
CO[C@H]1COC(=O)[C@H](Cc2ccccc2)NC(=O)CC=C[C@@H](C)[C@H](OC)COC(=O)CC=C[C@@H]1C	0.779
COCCOC(=O)N1C(=O)[C@@]2(c3cc(C#CCC(C(=O)OC)C(=O)OC)ccc31)[C@H](C(=O)N1CCN(c3ncccn3)CC1)[C@H]1C(=O)O[C@H](c3ccccc3)[C@H](c3ccccc3)N1[C@@H]2c1ccc(O)cc1	1.19
CCCC=C(CCC)[C@@H](NS(=O)(=O)c1cccc(C(F)(F)F)c1)c1ccc(C(=O)OC)cc1	0.4
NC(=O)[C@H]1[C@@H]2C(=O)O[C@@H](c3ccccc3)[C@@H](c3ccccc3)N2[C@@H](c2ccc(O)cc2)[C@]12C(=O)Nc1ccc(C#CCCO)cc12	-1.66
